Measurements as given in the supplement of paper PMC11417369.
± gives the standard deviation of the averaged measurements. Whole data set: some 25,000 sequences, median “ln(normalized median fluorescence intensity)” near 8.9, cut for the highest 2% near 10. For the sample, the highest values were picked, then their nearest neighbours and some sequences at random.

The sequences below were run on PfAP2-LT AP2 domain (GST-tagged) (assay: gcPBM binding intensity (ln(normalized median fluorescence intensity)); higher = stronger DNA binding).
Method in brief: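 DNA-binding domains from P. falciparum, fused to GST and produced in E. coli, were put on an Agilent 4 × 180k double-stranded probe array for 1 h in 1× PBS holding 1% milk, 0.2 mg/ml BSA, 0.5% salmon testes DNA and 0.03% Triton X-100. Probes were primer-extended, 36 bp long and drawn from intergenic genomic regions, with negative controls included. After Alexa488 anti-GST antibody detection and a 488 nm scan, binding intensity was set as the highest Masliner-normalised natural-log median intensity across replicate spots of either probe orientation.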

Sequence	gcPBM binding intensity (ln)
CAAATACAGAAACACACACACATATACATATATATA [CACACA_site3498]	9.77 ± 0.19
CATACAGATATATATACACACATACAGATAAATACA [CACACA_site4592]	9.3 ± 0.28
TATAAACACCCATATAAACACACATACATACATACA [CACACA_site8791]	9.51 ± 0.33
AACATTATAAGACACACACACACATATATATATATA [CACACA_site8259]	10.3 ± 0.3
CAAACAAACGGACACACACACACACCCAAAAATGAT [CACACA_site5363]	10.1 ± 0.18
ACACACAATACAAAAGTGCATATAATAATTAATCAT	9.34 ± 0.46
AATACACGCAGACACACACACAAAAAAAAAAAAAAA [CACACA_site6384]	9.53 ± 0.61
TGGGAGCACAGACACACACACACACCCATATATATA [CACACA_site335]	9.98 ± 0.36
TACACGCATGGACACACACACACACCCATATATATA [CACACA_site4522]	10.3 ± 0.35
TTTGTCATTTTATTATGTACTCAGCATATAGGGGGG [XGTACX_site505]	10.3 ± 0.33
AAGAGTTTGAAGTTTGCACACTACGTTAAAAATAAA [CACACA_site3939]	8.72 ± 0.59
AAAAAAAAAAAAAACACACACACACCCATACCCATA [CACACA_site5577]	10.215 ± 0.0071
CATATTATTTATATTTGTACACAGCGATATGAAATA [XGTACX_site7717]	8.68 ± 0.35
AAATAAAAAAAAAAAAAAAATAACTTAAATGGGATA [TGCATGCA_negctrl_site595]	8.33 ± 0.58
AAATAAATAAAAAACACACACAAATAAATAAATATA [CACACA_site2249]	9.46 ± 0.39
CACGCACGCAGACACACACACACACGCACATATATA [CACACA_site6303]	10.2 ± 0.38
TATTTATTTAAAGGCACACATATTTTTATACTTTCT [CACACA_site3163]	8.79 ± 0.49
TTCAAAGGGAAATTAACACACACATATATATATATA [CACACA_site8777]	9.71 ± 0.2
GACGACTATATTAATTGTACTCAATTTAAGCATAAT [XGTACX_site2750]	8.72 ± 0.35
TTTAGAGAAGTCAAGTGTACATATAAAATAATTCAC [XGTACX_site4997]	8.65 ± 0.35
CTAAAATACGAACACACACACACATATAAATAAATA [CACACA_site7872]	10.2 ± 0.33
AAATATAATAAAATGACACACGCATATATATATATA [CACACA_site8900]	9.775 ± 0.064

Sequence	gcPBM binding intensity (ln)
ATACAACAAAAATAAGCACACACAAATATACATACA [CACACA_site9201]	9.7 ± 0.4
AAATAAATGAAACACACACACACAAAAAAAAAAAAC [CACACA_site2625]	10.2 ± 0.28
TAAAAAGAAATGTAAAGTACAAATTTGAATAACATG [XGTACX_site7981]	8.88 ± 0.52
CACCCACACCAACACACACACATATATAATATATAT [CACACA_site595]	9.88 ± 0.33
TTAAATGGAAAAATATGTACATATATATATATATTT [XGTACX_site2286]	8.84 ± 0.35
TATATATATATAATGTGTACACAAATATATATTATA [XGTACX_site8786]	8.8 ± 0.37
TTTCTGATATTTTTATATTTTCTTATATATATATAT [GTGCAC_negctrl_site652]	8.77 ± 0.52
ACAAGGAATATATAAGATAATTTTAAATATAACACG [CACACA_negctrl_site1734]	8.73 ± 0.51
ATTCAAATATTAAAAAGTACAAAAAAAAAACAAAAA [XGTACX_site1174]	8.63 ± 0.5
CAAGAAAATGGACACACACACATATATATATATATA [CACACA_site6010]	10.37 ± 0.092
TACAGACATAGACACACACACACGCATAAAAAAAAA [CACACA_site6820]	10 ± 0.51
CCTTTTTTATTTACAACACACGTAAAGGTTCAAATA [CACACA_site1741]	8.68 ± 0.42
TAAAAGGAGACATATACACACATATATATATATATA [CACACA_site5539]	10 ± 0.23
TTTTGTTATTAGAGGGTGCTTATAATGAACTCCTAC	8.65 ± 0.49
TACATATATATAAATACACACACACCCACCTTATAA [CACACA_site9346]	9.88 ± 0.15
AAGGAATAATATAAAACACACACATAAATATAAATA [CACACA_site9115]	9.6 ± 0.42
AAAAAAAAAAATACTCGTACATAAACCTATACATTT [XGTACX_site6494]	8.83 ± 0.45
TATGAAATGCTCCAATCACACATGAATGTAATATAT [CACACA_site5458]	8.73 ± 0.35
AAGTAATCATCATAAAGTACTAAATTATATTGTCAA [XGTACX_site5841]	8.67 ± 0.37
CATATACATATATGTAGTACGTGTTCTTCTATATGA [XGTACX_site8344]	8.84 ± 0.44
ATAAAACCAACATAGAGTACAGATCGACTATGTTTC [XGTACX_site4329]	9.05 ± 0.47
GGAAAAACCATTCGCACACACACATAATATATAATA [CACACA_site1424]	9.71 ± 0.31

Sequence	gcPBM binding intensity (ln)
ATGGTTTTTATTTTATGTACTTACTAAAATGAATAA [XGTACX_site4317]	8.52 ± 0.37
TATATATATATATATGTGCACATTTATTGCCTTTGC	10.11 ± 0.071
TATATATATATATAAACACACATAAATATAAATATA [CACACA_site1121]	9.01 ± 0.32
TTATTTAAAATTTTTATGCGTATATATATAGGAACA [CACACA_negctrl_site388]	8.35 ± 0.39
CACCCATAGAAACACACACACGCATAAAAAAAAAAA [CACACA_site1513]	9.56 ± 0.37
AGTAGTCTGGAGAAATGTACACAGTATCTGGTAGCT [XGTACX_site4871]	8.86 ± 0.44
TATAATATAAGGATCACACACAAACAGACATATATA [CACACA_site557]	9.49 ± 0.37
TATTAATACAGACACACACACACACCCAATAAAATA [CACACA_site243]	10.29 ± 0.05
GATAAATTAAAACACACACACATATATATATATATA [CACACA_site3962]	9.99 ± 0.042
TTTCTTTATTTATAATAATTTTTTATTAAAAATAGA [CACACA_negctrl_site1610]	8 ± 0.49
ATTCATACATGCACACGTACATATTTAAATATAAAA [XGTACX_site8388]	9.04 ± 0.36
ACATTCTATATATACACACATACATAATAAAGAAAG [CACACA_site2771]	9.05 ± 0.4
TATTAATATGGTAATACACACTAATATACTTTTGTT [CACACA_site6860]	8.89 ± 0.5
GGAACGTTCATATTTCCACACACAAAAAATAAATAT [CACACA_site9101]	9.31 ± 0.57
CACAGACACGGACACACACACACACCCATATATATA [CACACA_site4354]	10.1 ± 0.32
TAAAATATATATATGTGTACATAACATATAATTTTT [XGTACX_site1725]	8.6 ± 0.46
AAAAATTAAAAGAAAATACACACCTGTGGGTGCTTA [CACACA_site1988]	8.54 ± 0.47
AGTATACAGATATATACACACATATATATATATATA [CACACA_site4323]	9.935 ± 0.021
AGACAGCGCACAAACACACAAACACCCACCCACATA [CACACA_site451]	10.1 ± 0.16
AAACATAAGGGACACACACACATATATATATATATA [CACACA_site5920]	10.2 ± 0.27
